# From PMC4336329 (PLoS ONE, 2015)
# Hit rate of the full screen: of about 310,000 compounds, about 2,200 (0.71%) showed an effect of 50% or more. Effects have a minus sign here. The sample as a whole holds a higher share of strong results than the screen did.
# Molecular target: human ether-à-go-go-related gene (hERG) potassium channel (human, UniProt Q12809)
# Assay: primary screen, population patch clamp on CHO cells stably expressing hERG; higher = less effect of the substance
# Sequence of human ether-à-go-go-related gene (hERG) potassium channel (Q12809 whole entry, looked up): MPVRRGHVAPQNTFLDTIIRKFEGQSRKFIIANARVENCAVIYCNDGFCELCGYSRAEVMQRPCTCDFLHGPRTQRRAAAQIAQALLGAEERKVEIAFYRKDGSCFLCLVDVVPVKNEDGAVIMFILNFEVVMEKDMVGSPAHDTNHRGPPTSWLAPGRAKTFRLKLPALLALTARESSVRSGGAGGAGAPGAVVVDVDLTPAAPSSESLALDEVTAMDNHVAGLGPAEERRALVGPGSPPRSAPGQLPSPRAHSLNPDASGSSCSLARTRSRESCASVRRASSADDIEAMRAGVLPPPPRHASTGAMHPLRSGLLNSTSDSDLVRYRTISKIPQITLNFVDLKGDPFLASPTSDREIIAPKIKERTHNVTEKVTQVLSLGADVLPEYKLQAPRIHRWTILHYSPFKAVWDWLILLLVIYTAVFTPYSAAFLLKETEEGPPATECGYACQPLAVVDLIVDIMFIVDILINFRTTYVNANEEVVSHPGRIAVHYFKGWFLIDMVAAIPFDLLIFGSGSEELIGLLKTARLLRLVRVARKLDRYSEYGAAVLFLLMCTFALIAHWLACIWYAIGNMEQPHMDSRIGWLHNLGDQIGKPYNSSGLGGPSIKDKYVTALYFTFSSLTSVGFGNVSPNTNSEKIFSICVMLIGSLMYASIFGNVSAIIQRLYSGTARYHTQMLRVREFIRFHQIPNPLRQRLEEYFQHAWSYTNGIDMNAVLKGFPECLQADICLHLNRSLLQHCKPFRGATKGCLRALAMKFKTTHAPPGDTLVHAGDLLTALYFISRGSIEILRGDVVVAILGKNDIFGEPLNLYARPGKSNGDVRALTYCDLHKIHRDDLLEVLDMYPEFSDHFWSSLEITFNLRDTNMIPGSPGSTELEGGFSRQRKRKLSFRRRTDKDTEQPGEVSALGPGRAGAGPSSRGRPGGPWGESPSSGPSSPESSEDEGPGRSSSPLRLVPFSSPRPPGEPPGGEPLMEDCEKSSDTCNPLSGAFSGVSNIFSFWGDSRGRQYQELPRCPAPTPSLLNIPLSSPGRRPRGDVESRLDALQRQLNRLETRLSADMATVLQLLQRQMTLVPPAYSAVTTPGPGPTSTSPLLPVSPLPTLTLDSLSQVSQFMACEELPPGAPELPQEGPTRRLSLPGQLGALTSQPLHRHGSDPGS
row,Compound,"hERG current change (%, negative = inhibition) at 1uM [%]"
1,O=C(NCCCn1ccnc1)/C(=C\c1cccnc1)NC(=O)c1ccccc1Br,9.44
2,COc1ccccc1/C=C/CN1CCC(n2nccc2NC(=O)C2CC2)CC1,-37.8
3,N#Cc1ccc(CSc2nnc(-c3cccnc3)n2-c2ccccc2)cc1,-26.5
4,COc1cc(C(=O)N2CCN(C/C=C/c3ccccc3)CC2)cc(OC)c1C,6.9
5,CN1CCN(C(=O)c2cc3sccc3n2CC(=O)c2ccccc2)CC1,-2.93
6,c1ccc(CCCN2CCOCC2)cc1,22.1
7,O=C1CC2(CCN(C(=O)COc3ccc(Cl)cc3)CC2)Oc2ccccc21,-70.4
8,Cc1ccc(C(=O)N/C(=C/c2ccccc2)C(=O)NCc2ccncc2)cc1,-37.7
9,Cc1cccn2c(=O)c3cc(C(=O)NC4CCCC4)c(=N)n(Cc4ccc(F)cc4)c3nc12,-19.4
10,CCOc1ccc(NC(=O)N(CCC(C)C)C2CCN(C(C)=O)CC2)cc1,7.21
11,N#Cc1nc(COc2cccc(Cl)c2)oc1NCc1ccco1,-1.39
12,CC(Sc1nc2ccc(Br)cc2[nH]1)C(=O)O (centres unmarked),-11.3
13,Cl.c1coc(CNc2nc(N3CCCCC3)nc3ccccc23)c1,-80.8
14,Cc1cc(C)cc(C(=O)N(CCc2ccccc2)C2CC3CCC(C2)N3C)c1.Cl (centres unmarked),-18
15,C=CCn1c(O)c(C(C)=NCCN2CCN(C(=S)NC)CC2)c(=O)[nH]c1=O,4.36
16,COc1ccc(C(=O)N2CCN(Cc3ccccn3)CC2)cc1.O=C(O)C(=O)O,3.65
17,CC(=O)NS(=O)(=O)c1ccc(NC(=O)CC(C)c2ccccc2)cc1 (centres unmarked),2.97
18,Cc1cc(N2CCN(c3ccc([N+](=O)[O-])c4cccnc34)CC2)c2ccccc2n1,-13.9
19,Cc1cccc(OCCNC(=O)CCNS(=O)(=O)c2ccc3ccccc3c2)c1,6.04
20,Cc1ccc(C)c(OCCC(=O)NNC(=O)c2ccccc2)c1,10.8
21,CN(C)S(=O)(=O)Oc1ccsc1C(=O)Nc1ccccc1Cl,5.7
22,CCOc1cccc2sc(N(CCCN(C)C)C(=O)c3ccc(S(=O)(=O)N(C)Cc4ccccc4)cc3)nc12.Cl,-1.82
23,Cc1[nH]c2ccccc2c1C(=O)CSc1nc2cc(S(=O)(=O)N3CCCCC3)ccc2o1,9.62
24,COc1ccc2c(c1)c1c(n2C(C)=O)C(OC(C)=O)=NCC1,2.42

row,Compound,"hERG current change (%, negative = inhibition) at 1uM [%]"
1,Cc1c(C(=O)Nc2ccc(S(=O)(=O)N(C)C3CCN(C)CC3)cc2)oc2ccccc12,3.99
2,CC(=O)c1ccc(S(=O)(=O)Nc2ccccc2C(=O)NC2CC2)cc1,9.72
3,CCCCCCCCCCOC(=O)Cn1c(COc2ccc(Cl)cc2)[n+](C)c2ccccc21.[Cl-],-79.1
4,COc1ccc(CCNc2nc(-c3cccnc3)nc3ccccc23)cc1OC,9.94
5,Cc1ccc(C)c(OCC(O)CN2CCc3ccccc3C2)c1C.Cl (centres unmarked),-56.1
6,COc1ccccc1-n1cnc(N)c1C(C)=O,6.83
7,O=C(O)c1cccc(O)c1O,8.42
8,CCCCN(CC)CCCNC(=O)c1cn(-c2ccc(OC)cc2)c(=O)c2ccccc12,-7.85
9,CCn1ccnc1CN1CCN(CC=C(C)C)C(CCO)C1 (centres unmarked),9.77
10,COc1ccc(C(=O)c2c3ccc(C(F)(F)F)cc3[n+]([O-])n2CCC[NH3+])cc1.[Cl-],-63
11,O=Cc1c(NCc2ccccc2)c2ccccc2[nH]c1=O,12.6
12,C=CCn1c(SCC(=O)N(CC)C2CCS(=O)(=O)C2)nc2sc3c(c2c1=O)CCC3 (centres unmarked),-37.5
13,O=C(CCCc1ccccc1)NCc1ccc2c(c1)OCO2,8.58
14,CN1CCN(C(=O)/C(C#N)=C/c2ccc(F)cc2)CC1.Cl,1.43
15,O=C(CSc1nnc(-c2cccnc2)n1Cc1ccco1)c1ccc(Cl)cc1,-21.1
16,COC(=O)c1[nH]c2ccccc2c1NC(=O)C(C)N1CCOCC1 (centres unmarked),9.91
17,COc1ccc(N2CCN(C(=O)c3cccc(Br)c3)CC2)c([N+](=O)[O-])c1,-85.9
18,Cc1ccc(S(=O)(=O)NC2CCC(C(=O)O)CC2)cc1 (centres unmarked),9.17
19,O=C(CN1CCN(C(=O)c2ccco2)CC1)Nc1ccc(Br)cc1,10.5
20,O=C(c1ccco1)N1CCCN(Cc2nc(Cc3ccccc3)no2)CC1,1.8
21,O=C(Cn1nc(-c2ccccc2)ccc1=O)Nc1ccc(-n2cnnn2)cc1,9.23
22,O=C(CCCN1CCC(O)(c2ccc(Br)cc2)CC1)c1ccc(F)cc1,-75.7
23,CCOC(=O)N1CCC(NC(=O)C2CCCN(Cc3nc(-c4cccc(Cl)c4)oc3C)C2)CC1 (centres unmarked),-50.4
